# Source: PubChem BioAssay (National Center for Advancing Translational Sciences (NCATS))
# Most compounds without a hit are left out; they make up all but 8.6% or so of the library.
# Lassa entry: qHTS for Inhibitors of binding or entry into cells for Lassa Virus | Lassa virus pseudotyped entry inhibition, cell-based qHTS | 4.1% of 18,000 active | Potency, µM (series often up to 49.2 µM), most hits filed as inhibitors
# MARV entry inh: qHTS for Inhibitors of binding or entry into cells for Marburg Virus. Marburg virus pseudotype entry/binding inhibition, cell-based. 6.5% of 18,000 active. Potency, µM (titrated, usually from 49.2 µM), hits mostly inhibitors
# Numbers stand for hits; - = inactive; ? = inconclusive; . = not tested or not shown; ! = a repeat was not active; [ ] = remark or other dose. Calls come from the whole dose curve; tested in HEK293 cells.
SMILES,Lassa entry,MARV entry inh
CCCC[C@]12Cc3cc(C#N)ccc3[C@H](O1)c1c(c3ccccc3oc1=O)O2,-[8.59 µM],-[8.59 µM]
c1ccc(C2NCCc3c2[nH]c2ccccc32)cc1 (stereo unspecified),-[8.59 µM],-[8.59 µM]
COC(=O)CC1C2(C)CC34OC5(C)O[C@@]6(C7/C(=C(/O)C(C)C)C(=O)OC(c8ccoc8)[C@]7(C)C(OC(C)=O)C(OC(C)=O)[C@]6(O5)[C@@]13C)C(OC(C)=O)[C@]4(O)C2OC(=O)C(C)C (stereo partly specified),-,?
O=C(OCc1cn([C@H]2C[C@H](c3ccccc3)N(C(=O)C3CCCCC3)C[C@H]2O)nn1)c1ccccc1,-,-
COC(=O)C1=C(C(=O)OC)[C@@H]2N(C)c3ccccc3[C@@]23CCC(=O)N(Cc2ccc(OC)cc2)C3=N1,-[8.59 µM],-[8.59 µM]
CC(Cc1cccc(C(F)(F)F)c1)NCCCc1ccccc1 (stereo unspecified),32µM,14µM
CCCC[C@]12Cc3c(ccc4ccccc34)[C@H](O1)c1c(cc(C)oc1=O)O2,-[8.59 µM],-[8.59 µM]
CC(=O)Oc1cc(-c2coc3cc(OC(C)=O)c(OC(C)=O)c(OC(C)=O)c3c2=O)cc(OC(C)=O)c1OC(C)=O,-,14.1µM
CCOC(=O)OC[C@H]1O[C@H](C#Cc2ccccc2)C=C[C@H]1OC(=O)OCC,-[8.59 µM],-[8.59 µM]
C[N+](C)(C)CCCCCC[N+](C)(C)C,-,-
Cc1ccc2nc(CNC(=O)c3cc(NC(=O)c4ccccc4)cc4ncn(C5CCCC5)c34)cn2c1,-,-
CN1CCN2c3ncccc3Cc3ccccc3C2C1 (stereo unspecified),-,?
c1cnn2ncc(-c3ccnc(Nc4ccc5c(c4)OCCO5)n3)c2c1,.,2.8µM
O=C(C[C@H]1C(=O)N(Cc2cccnc2)C[C@@H]1c1ccc(Br)cc1)Nc1ccc(Br)cc1,-,-
C(#C[C@@H]1C=C[C@H]2OC(c3ccccc3)OC[C@H]2O1)c1ccccc1 (stereo partly specified),-[8.59 µM],-[8.59 µM]
CN1C(CC(=O)c2ccccc2)CCCC1CC(O)c1ccccc1 (stereo unspecified),-,?
C=C1CC[C@H](O)CC1=C/C=C1\CCC[C@]2(C)[C@@H]([C@H](C)CCCC(C)(C)O)CC[C@@H]12,13µM,-
O=C1[C@H]2[C@@H]3[C@@H](O)[C@H](O)CC(=NOCc4ccccc4)[C@@H]3CC[C@H]2C(=O)N1Cc1ccc2c(c1)OCO2,-[8.59 µM],-[8.59 µM]
COCCNc1nc(-c2ccccc2CN(C)C)nc2ccccc12,-,12.6µM
O=S1(=O)N[C@H](Cc2ccccc2)COc2cc(NCCO)ccc21,-,-
C#CCN1C(=O)CC[C@@]23C1=NC(C(=O)OC)=C(C(=O)OC)[C@@H]2N(CC=C(C)C)c1ccccc13,.,-[8.59 µM]
O=C(c1ccc(N2CCC(NCCCn3ncc4ccccc43)CC2)cc1)N1CCOCC1,-,?
COC(=O)c1c(OCc2ccccn2)cc(=O)n2c1CCN(Cc1ccc3c(c1)CCCN3C)CC2,-,-
COc1cc2c(cc1OC)[C@@H]1O[C@](CCCCN3C(=O)c4ccccc4C3=O)(C2)OC2=C1C(=O)CC(C)(C)C2,-[8.59 µM],-[8.59 µM]
C=CC1CC(C=C)OP(=O)(OC[C@H](C)[C@@H](O[Si](C)(C)C(C)(C)C)[C@@H](C)C=C)O1 (stereo partly specified),-,-
SMILES,Lassa entry,MARV entry inh
CCC[C@@]1(CCc2ccccc2)CC(O)=C([C@H](CC)c2cccc(NS(=O)(=O)c3ccc(C(F)(F)F)cn3)c2)C(=O)O1,-,-
CC(C)[C@@]1(NC(=O)[C@@H]2C[C@H]3c4cccc5[nH]cc(c45)C[C@@H]3N(C)C2)O[C@@]2(O)[C@H]3CCCN3C(=O)[C@H](Cc3ccccc3)N2C1=O,-,22µM!
C=C(C)C(=O)c1ccc(OC)cc1,-,-
O=c1cc(-c2cccc(O)c2)oc2ccc(O)cc12,?,-
NC1(c2ccc(-c3nc4ccn5c(=O)[nH]nc5c4cc3-c3ccccc3)cc2)CCC1,?,6.31µM
COc1ccccc1CNc1ncncc1-c1ccccc1CN(C)C,-,?
C#CCOCC#CC[C@@]1(C(=O)OC)C=C[C@@H](C)[C@H](c2ccccc2Br)N1C(=O)C(F)(F)F,.,-[8.59 µM]
O=C(NN=C1C[C@@H](O)[C@H](O)[C@H]2[C@@H]3C(=O)N(c4cccc(Oc5ccccc5)c4)C(=O)[C@@H]3CC[C@H]12)OCc1ccccc1,.,-[8.59 µM]
COC(=O)c1ccc(CN2C(=O)[C@@]3(CC(C)=C[C@@H](COc4ccccc4)O3)c3ccccc32)cc1,-[8.59 µM],-[8.59 µM]
CCCC[C@@H](C=O)NC(=O)[C@H](CC(C)C)NC(=O)[C@H](CC(C)C)NC(C)=O,10µM,0.089µM
CCC(C)C(=O)OC1C[C@@]2(C)C(c3ccoc3)OC(=O)CC23OC2(C)OC34C(OC(=O)C(C)C)[C@]3(O)C(OC(=O)C5(C)OC5C)[C@]5(C)CC3(O)[C@](C)(C5CC(=O)OC)C14O2 (stereo partly specified),-,14µM
Oc1ccc2c3c1O[C@H]1[C@@H](O)CC[C@@]4(O)[C@@H](C2)N(CC2CCC2)CC[C@]314,-,?
NC[C@@H]1O[C@H](C23CC4CC(CC(C4)C2)C3)Cc2c1ccc(O)c2O,?,13µM
CC(COc1ccccc1)N(CCCl)Cc1ccccc1 (stereo unspecified),28µM!,-
CC(C)=CCCC(C)=CCN1C(=O)[C@]2(O[C@H](COc3ccccc3)CC3=CCCC32)c2c(Br)cccc21 (stereo partly specified),-[8.59 µM],-[8.59 µM]
CCOC(=O)C(CCc1ccccc1)NC1CCc2ccccc2N(CC(=O)O)C1=O (stereo unspecified),-,-
O=C(Nc1ccc(Cl)cc1)Nc1ccc(Cl)c(C(F)(F)F)c1,14.1µM,11.2µM
CC1O[C@@H](O[C@@H]2C(O)C[C@H](O[C@@H]3C(O)C[C@@H](OC4CC[C@@]5(C)C6CC[C@]7(C)C(C8=CC(=O)OC8)CC[C@@]7(O)C6CC[C@@H]5C4)OC3C)OC2C)CC(O)[C@H]1O (stereo partly specified),0.28µM,0.22µM
O=C(CCl)c1ccc(Cl)cc1Cl,13µM,8.9µM
CSCC[C@H](C=O)NC(=O)[C@H](CC(C)C)NC(=O)[C@H](CC(C)C)NC(C)=O,-,?
CO[C@H]1[C@H](NC(=O)c2ccsc2)c2ccccc2C12CCN(Cc1cc(Cl)ccc1O)CC2,-,14.1µM
CC12C=C(C=Cc3ccc(C(F)(F)F)cc3)C(C)(C1)C(c1ccc(C(F)(F)F)cc1)CC2=O (stereo unspecified),-[8.59 µM],-[8.59 µM]
COC(=O)[C@H](CC(C)C)NC(=O)c1ccc(NC[C@@H](N)CS)cc1-c1cccc2ccccc12,11.2µM,11.2µM
COC(=O)C1=C2CCO[C@@H]2[C@H]2[C@@H](C)[C@H](OC)c3ccccc3[C@H]12,-[8.59 µM],-[8.59 µM]
C=CCNC1=C2C[C@@H](C)C[C@H](OC)[C@H](O)[C@@H](C)/C=C(\C)[C@H](OC(N)=O)[C@@H](OC)/C=C\C=C(/C)C(=O)NC(=CC1=O)C2=O,3.5µM!,?
SMILES,Lassa entry,MARV entry inh
COc1cc(C(CCN2CCOCC2)c2c(OC)cc(OC)c3c(-c4ccccc4)cc(=O)oc23)cc(OC)c1OC (stereo unspecified),4.5µM,10µM
O=C(C=Cc1ccccc1)N1CCC[C@H]1CO,-[8.59 µM],-[8.59 µM]
CCCCCC(=O)N1C[C@H](O)[C@@H](n2cc(C3CC3)nn2)C[C@H]1c1ccc(C)cc1,.,-
O=C1C(Nc2ccccc2)=CC(=O)c2ncccc21,11.2µM,5.62µM
CN1Cc2ccccc2[C@@H]2c3cccc4[nH]cc(c34)C[C@H]21,10µM,8.9µM
Cc1ccccc1CN1CCSCCS1(=O)=O,-,?
O=c1cc(-c2ccc(O)cc2)oc2ccc(O)cc12,11µM,-
C=CCNC(=O)[C@H]1C=C(OC)C(=O)C[C@H]2c3ccccc3C[C@]12C,-[8.59 µM],-[8.59 µM]
